Source: PubChem (National Center for Advancing Translational Sciences (NCATS))
This excerpt belongs to a sample that is enriched for hits.
FBPA Giardia inh: inhibitors of Giardia lamblia fructose-1,6-bisphosphate aldolase; purified Giardia FBPA; Potency, µM (highest dose often 59.6 µM), for the others: at the top dose activity, negative = inhibition, hits mostly inhibitors; 0.71% of 290,000 active; also: nearly all actives have a fitted effect of over 55% in size
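Giardia FBPA (40 nM reagent) was preincubated 10 min at RT with compound (up to 57.5 uM final), then substrate plus GAPDH/TPI/NAD/arsenate coupling system with diaphorase/resazurin was added; resorufin fluorescence (525/598 nm) was read after 20 min.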
Cruzain noTriton: inhibitors of Trypanosoma cruzi cruzain without detergent | P25779 | purified cruzain, Z-FR-AMC fluorescence, no detergent | Potency, µM, without a hit: max response, negative = inhibition, most hits filed as inhibitors | 2.3% of 200,000 active;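 also: plate controls were enzyme without inhibitor for no effect and buffer without enzyme for full effect; nearly all actives have a fitted effect of over 40% in size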
Target sequence (P25779 123-467 limits assumed): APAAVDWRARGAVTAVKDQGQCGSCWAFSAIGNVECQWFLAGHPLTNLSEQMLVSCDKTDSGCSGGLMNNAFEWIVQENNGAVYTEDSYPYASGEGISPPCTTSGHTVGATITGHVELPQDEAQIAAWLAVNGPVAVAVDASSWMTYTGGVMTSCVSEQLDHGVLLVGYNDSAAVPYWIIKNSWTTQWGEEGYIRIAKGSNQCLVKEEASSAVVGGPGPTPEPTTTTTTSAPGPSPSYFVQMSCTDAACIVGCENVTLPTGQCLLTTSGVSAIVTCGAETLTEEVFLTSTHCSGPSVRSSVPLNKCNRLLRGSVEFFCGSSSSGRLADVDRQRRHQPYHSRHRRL
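Detergent-free condition (0.00005% Triton X-100) in acetate buffer pH 5.5 with DTT. 1.5 nM enzyme and compound were pre-mixed 15 min, then 2 uM Z-FR-AMC substrate added; reaction progress from fluorescence change between first and third reads (60 s).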
Cruzain inh Det: inhibitors of Trypanosoma cruzi cruzain with detergent. AID 1478. Potency, µM, for the others: max response, negative = inhibition, actives largely listed as inhibitors. 0.43% of 200,000 active. P25779. purified cruzain, Z-FR-AMC fluorescence, 0.01% Triton;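 also: plate controls were neutral wells for no effect and buffer without enzyme for full effect; nearly all actives have a fitted effect of over 40% in size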
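Z-FR-AMC hydrolysis (2 uM substrate) by cruzain (1.5 nM) monitored kinetically at ex 360/em 450 nm after 15 min room-temperature compound exposure; 0.01% Triton X-100, pH 5.5, 5 mM DTT.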
Papain counter: blocks papain protease activity, flagging nonselective cruzain hits; shares compounds with Cruzain inh Det; Potency, µM, for inactives: max response, negative = inhibition, actives largely listed as inhibitors; purified papain, Z-FR-AMC fluorescence cleavage; 41% of 410 active;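 also: 0% = no-compound wells and -100% = no-enzyme wells; nearly all actives have a fitted effect of over 35% in size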
* = called active by the depositor; ? = inconclusive; . = not tested or not shown; [ ] = remark or other dose. Calls follow the shape of the dose curve; as a rule, active = well fitted curve in the direction sought with a large enough effect; inconclusive = small, poorly fitted or top-dose-only effect, or another doubt; inactive = no such curve, though single readings can be large; an effect the other way counts as inactive or inconclusive. Unless noted, % is scaled to controls: 0 for no effect and ±100 for the full control effect; potency is read from the fitted curve at half-maximal effect.

SMILES | FBPA Giardia inh | Cruzain noTriton | Cruzain inh Det | Papain counter
Cc1ccc(NC(=S)NC(NC(=O)c2ccccc2)C(Cl)(Cl)Cl)c(C)c1 (stereo not drawn) | -5% | 6% | -9% | .
CCOc1ccc(NC(=O)c2ccc(CN3C(=O)C(C)=C(c4ccc(C)cc4)S3(=O)=O)cc2)cc1 | . | -1% | -1% | .
CCOC(=O)c1cc2c(=O)n3ccccc3nc2n(Cc2ccco2)c1=NC(=O)c1cccnc1 | -5% | -4% | 16µM* | -58%
C/C(=N/NS(=O)(=O)c1ccc(C)cc1)c1cccc(NC(=O)c2cccc(Cl)c2)c1 | -5% | -21% | -4% | .
O=c1c2ccccc2sc2nc(C3CCCCC3)n(Cc3ccco3)c(=O)c12 | -12% | -22% | 16µM* | -14%
COc1cccc(N2CCN(C(=O)Cn3nc(C)n4c(cc5c(OC)cccc54)c3=O)CC2)c1 | . | 11% | 0% | .
Cc1cc(OCCCn2c(CCNC(=O)C3CCCCC3)nc3ccccc32)ccc1Cl | . | 7% | 1.4µM* | 13µM*
Cc1ccc(COc2ccc3oc(-c4ccccc4)c(C(=O)O)c3c2)cc1 | . | 20µM* | ? | 32µM*
CCOc1ccc(CN2C(=O)c3ccccc3Sc3ccc(C(=O)NCc4ccc(C)cc4)cc32)cc1 | . | 10µM* | -1% | 8%
CC(=O)NNC(=S)NC(=O)c1ccc(C)cc1 | 1% | . | . | .
O=C(N/N=C/c1ccc(-c2cccc(C(F)(F)F)c2)o1)c1ccccc1Br | 0% | 18% | -9% | .
CCN(c1ccccc1)c1nc(C#N)nc(N(CC)c2ccccc2)n1 | 16% | . | . | 3.2µM*
O=C(N/N=C\c1ccccc1O)c1ccccc1O | 12% | 32µM* | -10% | 7%
COc1ccc(/C=N/NC(=S)Nc2ccccc2[N+](=O)[O-])cc1O | -7% | -9% | -8% | .
CC(=O)Nc1nc(-c2ccc([N+](=O)[O-])cc2)cs1 | -3% | . | . | .
O=C(Nc1ncc([N+](=O)[O-])s1)c1ccc2c(c1)OCO2 | -26% | . | . | .
CCOC(=O)C(C(=O)OCC)N(C#N)c1nc(OC)nc(N(C)C)n1 | -2% | 10µM* | 3.5µM* | 28µM*
COc1ccc(OCCn2c(CCNC(=O)C3CCCCC3)nc3ccccc32)cc1 | . | . | . | -17%
Cc1sc2ncn(CC(=O)Nc3cccc(S(N)(=O)=O)c3)c(=O)c2c1-c1ccccc1 | 0% | . | . | .
COc1cccc(CN2C(=O)c3ccccc3Sc3ccc(C(=O)NCCc4ccc(Cl)cc4)cc32)c1 | . | 20µM* | -3% | 8%
Fc1cccc(-c2csc(-c3ccno3)n2)c1 | -1% | . | . | .
CCCCNC(=O)Cn1c(SCc2ccccc2C)nc2ccncc21 | . | . | . | -3%
Cc1cc(C(C)(C)C)cc(CNC2CCCCC2)c1O | . | 0% | 11% | .
O=c1c(-c2cc(F)cc(F)c2)nc2cnc(N3CCNCC3)nc2n1-c1ccccc1 | 4% | 16% | -18% | .
CCOc1ccc(C(=O)N/N=C/c2ccccc2[N+](=O)[O-])cc1 | 0% | -17% | -7% | .
SMILES | FBPA Giardia inh | Cruzain noTriton | Cruzain inh Det | Papain counter
CC(C)C[C@H](NC(=O)[C@@H]1CCCN1C(=O)[C@H](Cc1ccccc1)NC(=O)[C@H](C)NC(=O)[C@H](CCC(=O)O)NC(=O)[C@H](C)NC(=O)[C@H](CO)NC(=O)[C@H](CCC(=O)O)NC(=O)[C@H](CC(=O)O)NC(=O)[C@H](CCC(=O)O)NC(=O)[C@H](C)NC(=O)CNC(=O)[C@H](CC(N)=O)NC(=O)[C@@H]1CCCN1C(=O)[C@H](Cc1ccc(O)cc1)NC(=O)[C@@H](NC(=O)[C@H](CCCCN)NC(=O)[C@@H](NC(=O)[C@@H]1CCCN1C(=O)[C@@H](N)CCCNC(=N)N)C(C)C)C(C)C)C(=O)N[C@@H](CCC(=O)O)C(=O)N[C@@H](Cc1ccccc1)C(=O)O | 1% | . | . | .
CC(C)(C)c1ccc(/C=N/NC(=S)NCc2ccccc2)cc1 | 1% | ? | -5% | .
COc1cccc(CNC(=O)c2ccc3c(c2)N(Cc2ccc(F)cc2Cl)C(=O)c2ccccc2S3)c1 | . | 13µM* | 1% | 7%
Cc1nc(-c2ccccc2)c(-c2ccncc2)o1 | 5% | . | . | .
O=S(=O)(c1ccc(-c2nnc(SCc3nnc(-c4ccccc4)o3)o2)cc1)N1CCCC1 | 8% | ? | 0% | .
O=C(CCN1C(=O)/C(=C/C=C/c2ccccc2)SC1=S)Nc1nccs1 | 4% | 3.2µM* | -1% | -6%
CCOC(=O)C1CCCN(CCC(=O)Nc2ccc(C)c(C)c2)C1 (stereo not drawn) | -3% | . | . | .
C=C1[C@@H]2CC[C@H](C2)C1(C)C | 0% | . | . | .
COc1ccccc1OCCn1c(CCNC(=O)C2CCCCC2)nc2ccccc21 | . | . | . | 2%
O=C(O)c1oc(C(=O)O)c(C(=O)O)c1C(=O)O | . | 7% | 3% | .
O=C(NC1CCCc2ccccc21)c1cc(S(=O)(=O)N2CCOCC2)ccc1F (stereo not drawn) | 4% | . | . | .
COC(=O)c1ccc(-n2c(/C=C\c3cccc(Br)c3)nc3ccccc3c2=O)cc1 | . | -3% | -2% | .
C=C/C1=C/Cc2ccccc2C(C[N+](=O)[O-])C(C(=O)OC)(C(=O)OC)C1 (stereo not drawn) | 1%[12.9 µM] | . | . | .
COc1ccc(C(=O)Nc2nnc(SCc3cc(=O)n4cc(Cl)ccc4n3)s2)cc1 | . | -4% | 3% | .
